For 20 molecules, growth inhibition, inhibition and outcome results are on record in PubChem BioAssay.

The nature of assay [1]: antimalarial activity against Dd2 strain (AID 2302;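 active = growth inhibition above 50% at the single 2 µM test dose, taken to imply half-maximal potency below 2 µM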;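 also: 0% = DMSO untreated growth and 100% = chloroquine plus artemisinin killed control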). To be noted: P. falciparum Dd2 in RBCs, LDH growth readout, 72 h; at 2 µM; hits give high values.
A short description of assay [2]: human hepatoma cell viability loss – ATP luminescence, cytotoxicity control for P. falciparum antimalarial project, primary screen (AID 2303;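 active = inhibition above 50%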;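 also: 0% = DMSO wells and 100% = digitonin-killed cells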). Conditions: HepG2 viability, 24-48 h, at 10 µM, hits give high values.
Assay [3] addresses L-lactate dehydrogenase (Plasmodium falciparum (isolate CDC / Honduras)) (UniProt Q27743). Nature of the assay: PfLDH activity inhibition – cell lysate, 3D7 strain, counter-screen for P. falciparum growth inhibition project (AID 2304).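 Also: 0% = vehicle and 100% = reference inhibitor.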 Conditions: P. falciparum 3D7 crude extract, LDH APAD/NBT absorbance; at 2 µM; hits give high values. (The purpose of a counterscreen is to sort out artefacts and off-target activity.)

Assay [4] in a line: inhibition of 3D7 malaria parasite growth – strain 3D7 (AID 2306).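 Also: 0% = DMSO wells and 100% = chloroquine plus artemisinin control wells.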 To be noted: P. falciparum 3D7 erythrocytic growth, LDH absorbance, 72 h; at 2 µM; hits give high values.
In assay [5] the target is Calcium-dependent protein kinase 1 (Plasmodium falciparum (isolate 3D7)) (UniProt P62344). Put plainly: PfCDPK1 kinase inhibitors, biochemical, TCAMS library (AID 1159585; cut-off not given, nearly all actives have IC50 up to about 0.98 µM;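 also: inhibitors leave more ATP so luminescence rises with inhibition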). Conditions: recombinant PfCDPK1, Kinase-Glo ATP depletion luminescence.
Assay [6] has as its target Plasmodium falciparum protein kinase 6 (PK6, PF3D7_1337100) (UniProt Q8IDW1). Put plainly: PfPK6 kinase inhibitors, biochemical, TCAMS library (AID 1159586). To be noted: recombinant PfPK6, Kinase-Glo ATP depletion luminescence. In general terms: In Kinase-Glo more light means more ATP remaining.
Assay [7] concerns the target Protein kinase 7 (PK7), Plasmodium falciparum 3D7 (PF3D7_0213400) (UniProt Q7YTF7). Put plainly: inhibition of Plasmodium PK7 catalytic activity – biochemical, TCAMS antimalarial set, Kinase-Glo luminescence (AID 1159587). To be noted: recombinant PfPK7, Kinase-Glo ATP depletion luminescence.
Assay [8] has as its target Calcium-dependent protein kinase 4 (Plasmodium falciparum (isolate 3D7)) (UniProt Q8IBS5). Put plainly: PfCDPK4 kinase inhibitors, biochemical, TCAMS library (AID 1159588; cut-off not given, nearly all actives have IC50 up to about 0.91 µM). To be noted: recombinant PfCDPK4, Kinase-Glo ATP depletion luminescence.

A number with no mark means an inactive call. For some of these results: Measured potencies and affinities stand elsewhere. Calls of active or inactive are those of the source. Unless noted, no rule for the calls is given here.

Calcium-dependent protein kinase 4 (Plasmodium falciparum (isolate 3D7)), sequence (Q8IBS5 whole entry, looked up): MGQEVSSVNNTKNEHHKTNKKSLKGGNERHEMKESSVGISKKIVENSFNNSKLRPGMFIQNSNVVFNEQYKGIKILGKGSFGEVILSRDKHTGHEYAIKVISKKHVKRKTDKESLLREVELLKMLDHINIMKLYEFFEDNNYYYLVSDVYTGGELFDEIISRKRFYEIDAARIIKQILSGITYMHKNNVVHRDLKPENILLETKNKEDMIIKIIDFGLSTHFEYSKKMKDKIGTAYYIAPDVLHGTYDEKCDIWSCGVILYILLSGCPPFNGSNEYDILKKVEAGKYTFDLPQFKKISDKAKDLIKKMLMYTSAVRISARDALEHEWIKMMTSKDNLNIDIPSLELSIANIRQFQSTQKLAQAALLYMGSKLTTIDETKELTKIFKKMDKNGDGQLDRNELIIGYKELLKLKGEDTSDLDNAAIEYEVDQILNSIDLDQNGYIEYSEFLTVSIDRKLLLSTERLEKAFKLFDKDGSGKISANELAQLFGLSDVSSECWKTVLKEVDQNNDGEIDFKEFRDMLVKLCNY
Plasmodium falciparum protein kinase 6 (PK6, PF3D7_1337100), sequence (Q8IDW1 1-305): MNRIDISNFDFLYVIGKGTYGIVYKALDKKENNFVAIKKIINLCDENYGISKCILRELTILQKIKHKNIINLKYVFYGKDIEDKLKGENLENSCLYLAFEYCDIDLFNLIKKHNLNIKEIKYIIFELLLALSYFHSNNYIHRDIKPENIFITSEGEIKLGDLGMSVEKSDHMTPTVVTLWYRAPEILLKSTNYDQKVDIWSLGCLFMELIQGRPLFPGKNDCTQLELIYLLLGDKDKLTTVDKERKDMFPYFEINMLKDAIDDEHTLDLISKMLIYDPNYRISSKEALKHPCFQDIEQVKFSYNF
L-lactate dehydrogenase (Plasmodium falciparum (isolate CDC / Honduras)), sequence (Q27743 whole entry, looked up): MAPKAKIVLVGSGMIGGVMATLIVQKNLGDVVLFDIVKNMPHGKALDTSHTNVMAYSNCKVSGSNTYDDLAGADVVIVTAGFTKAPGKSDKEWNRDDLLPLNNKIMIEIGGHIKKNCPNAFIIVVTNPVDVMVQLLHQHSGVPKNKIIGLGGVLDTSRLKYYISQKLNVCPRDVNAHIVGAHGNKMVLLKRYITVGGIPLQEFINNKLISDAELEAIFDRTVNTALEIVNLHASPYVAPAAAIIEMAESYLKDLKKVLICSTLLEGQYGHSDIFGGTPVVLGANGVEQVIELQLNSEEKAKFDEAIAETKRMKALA
Protein kinase 7 (PK7), Plasmodium falciparum 3D7 (PF3D7_0213400), sequence (Q7YTF7 1-343): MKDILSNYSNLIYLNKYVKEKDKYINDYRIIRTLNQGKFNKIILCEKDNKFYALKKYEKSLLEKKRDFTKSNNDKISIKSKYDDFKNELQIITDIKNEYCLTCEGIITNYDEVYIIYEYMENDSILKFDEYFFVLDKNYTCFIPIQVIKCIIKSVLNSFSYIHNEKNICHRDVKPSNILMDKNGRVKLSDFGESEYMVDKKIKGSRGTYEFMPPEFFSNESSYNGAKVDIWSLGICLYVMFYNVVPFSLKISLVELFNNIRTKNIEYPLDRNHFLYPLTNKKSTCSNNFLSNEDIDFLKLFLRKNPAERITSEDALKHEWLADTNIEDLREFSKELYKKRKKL
Calcium-dependent protein kinase 1 (Plasmodium falciparum (isolate 3D7)), sequence (P62344 whole entry, looked up): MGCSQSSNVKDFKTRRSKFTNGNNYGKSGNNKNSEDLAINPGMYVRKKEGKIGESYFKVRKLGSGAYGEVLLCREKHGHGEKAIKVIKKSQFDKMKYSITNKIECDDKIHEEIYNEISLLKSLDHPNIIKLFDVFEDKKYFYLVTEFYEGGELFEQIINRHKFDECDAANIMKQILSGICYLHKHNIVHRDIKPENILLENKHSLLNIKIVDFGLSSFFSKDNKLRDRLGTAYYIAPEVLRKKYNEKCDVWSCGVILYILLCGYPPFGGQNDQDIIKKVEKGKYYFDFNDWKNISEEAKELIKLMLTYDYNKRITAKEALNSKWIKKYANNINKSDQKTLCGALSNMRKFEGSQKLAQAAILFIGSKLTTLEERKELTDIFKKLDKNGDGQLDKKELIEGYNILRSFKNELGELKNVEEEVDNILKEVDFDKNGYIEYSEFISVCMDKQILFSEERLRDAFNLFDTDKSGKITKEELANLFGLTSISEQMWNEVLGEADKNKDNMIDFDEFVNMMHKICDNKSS

For orientation: inhibition means the relative decrease from the control value, in per cent. Take `O=c1ccc2ccc(F)c3c2n1CC3CN1CCC(NCc2cccc(-c3cccs3)c2)CC1` (stereo not given): the growth inhibition in assay [1] is 75% (active); in assay [4] it was 100% (active). Further, the inhibition is 17% in assay [2] and 0% in assay [3]. The outcome in assay [5], in assay [6], in assay [7] and in assay [8] was inactive.

Consider `CN(C)CCCOc1cccc(NC(=O)Nc2ccc(Cl)c(Cl)c2)c1`, for which the growth inhibition was 8% in assay [1] and 90% (active) in assay [4]. Besides, the inhibition in assay [2] was 6%; in assay [3], -1%. In addition, the result in assay [5], in assay [6], in assay [7] and in assay [8] was inactive.

Take `Cc1nc(Nc2ccc(F)cc2)nc(N2CCc3ccccc3C2C)c1CO` (stereo not given): the growth inhibition is 95% (active) in assay [1] and 101% (active) in assay [4]. The inhibition in assay [2] was -9%; in assay [3] it was -4%. Also, the result in assay [5], in assay [6], in assay [7] and in assay [8] was inactive.

On to `CN1CCN(CCCN(Cc2cccc(-c3cccc(CNC4CCCC4)c3)c2)C(=O)CCC2CCCC2)CC1`, for which the growth inhibition in assay [1] is 96% (active); in assay [4] it was 100% (active). The inhibition in assay [2] is 35%; in assay [3], -3%. In addition, the result in assay [5], in assay [6], in assay [7] and in assay [8] was inactive.

Take `CC1(C)N=C(N)N=C(N)N1c1cc(Cl)c(Cl)cc1Cl`: the figures for the growth inhibition in assay [1] and in assay [4] were -3% and 95% (active), respectively. Moreover, the inhibition in assay [2] is 11%; in assay [3], 1%. In addition, the outcome in assay [5], in assay [6], in assay [7] and in assay [8] was inactive.

`CCCCCC(C)C(C)c1cc(OC(N)=O)c2c(c1)OC(C)(C)C=C2c1ccncc1` (stereo not given): the growth inhibition was -1% in assay [1] and 96% (active) in assay [4]. Besides, the inhibition in assay [2] was 81% (active); in assay [3], 0%. In addition, the outcome in assay [5], in assay [6], in assay [7] and in assay [8] was inactive.

For the molecule `Fc1cccc(Cn2ncc3cc(Nc4ncnc5sc(C#Cc6ncc[nH]6)cc45)ccc32)c1`, the growth inhibition is 30% in assay [1] and 101% (active) in assay [4]. Further, the inhibition in assay [2] was 31%; in assay [3] it was 0%. The result in assay [5], in assay [6], in assay [7] and in assay [8] was inactive.

On to `Nc1nccc2ccc(-c3ccncc3)cc12`, for which the growth inhibition in assay [1] was 95% (active); in assay [4], 96% (active). The inhibition in assay [2] is 19%; in assay [3], 5%. The outcome in assay [5], in assay [6], in assay [7] and in assay [8] was inactive.

In the case of `NC1=NC(=O)C(=Cc2cn(-c3ccccc3)nc2-c2cccc(S(=O)(=O)N3CCCC3)c2)S1`, the growth inhibition in assay [1] was 68% (active); in assay [4], 85% (active). For the same molecule, the inhibition was -4% in assay [2] and 3% in assay [3]. For the same molecule, the outcome in assay [5], in assay [6], in assay [7] and in assay [8] was inactive.

In the case of `c1cc(CNCCc2ccncc2)cc(-c2ccc(-c3nc4ccccc4[nH]3)cc2)c1`, the growth inhibition was 97% (active) in assay [1] and 99% (active) in assay [4]. In addition, the inhibition in assay [2] is 28%; in assay [3], 5%. The result in assay [5], in assay [6], in assay [7] and in assay [8] was inactive.

Regarding `CCC[C@@H]([C@@H](CC1CCC(C)CC1)C(=O)N[C@@H](CCCNc1ncccn1)C(=O)Nc1nccs1)N(O)C=O` (stereo not given in full), the growth inhibition in assay [1] and in assay [4] was 98% (active) throughout. Further, the results for the inhibition in assay [2] and in assay [3] were 10% and 5%, respectively. Also, the outcome in assay [5], in assay [6], in assay [7] and in assay [8] was inactive.

Turning to `CCCNCc1ccc(-c2ccc(CN(CCOC)C(=O)c3nn(-c4ccccc4)nc3C)cc2)nc1`, the growth inhibition in assay [1] is 71% (active); in assay [4], 99% (active). The inhibition is 18% in assay [2] and 3% in assay [3]. Also, the outcome in assay [5], in assay [6], in assay [7] and in assay [8] was inactive.

As to `Cc1ccc(-c2ccn(Cc3ccc(OCc4ccccc4)cc3)n2)cn1` (tested in a mixture with another compound), the growth inhibition was 92% (active) in assay [1] and 93% (active) in assay [4]. Also, the inhibition in assay [2] was 1%; in assay [3], -3%. Also, the outcome in assay [5], in assay [6], in assay [7] and in assay [8] was inactive.

Consider `CCOC(=O)c1cnc2c(C(F)(F)F)cccc2c1Nc1ccc(O)cc1`, for which the growth inhibition in assay [1] was 67% (active); in assay [4], 96% (active). In addition, the inhibition in assay [2] is -7%; in assay [3], 2%. Moreover, the result in assay [5], in assay [6], in assay [7] and in assay [8] was inactive.

On to `COc1cccc(OCC2CCCN(CCCCNC(=O)c3ccc(NC(=O)c4ccc(Cl)cc4)cc3)C2)c1` (stereo not given), for which the growth inhibition in assay [1] was 49%; in assay [4], 100% (active). Besides, the values for the inhibition in assay [2] and in assay [3] were 33% and 7%, respectively. Besides, the result in assay [5], in assay [6], in assay [7] and in assay [8] was inactive.

Consider `O=C(c1cccc(Cl)c1)N1CCN(c2ccc([N+](=O)[O-])c(NC3CC3)c2)CC1`, for which the growth inhibition in assay [1] is 79% (active); in assay [4] it was 100% (active). Further, the inhibition in assay [2] was 11%; in assay [3], 4%. Besides, the result in assay [5], in assay [6], in assay [7] and in assay [8] was inactive.

As to `CN1CCN(Cc2ccc(-c3cc4c(Nc5ccc(OCc6cccc(F)c6)c(Cl)c5)ncnc4s3)[nH]2)CC1`, the results for the growth inhibition in assay [1] and in assay [4] were 99% (active) and 101% (active), respectively. The figures for the inhibition in assay [2] and in assay [3] were 23% and 2%, respectively. Also, the result in assay [5], in assay [6], in assay [7] and in assay [8] was inactive.

Take `N#Cc1ccc2c(c1)CCN(CCC1CCC(NC(=O)Nc3cnc4ccccc4c3)CC1)C2` (stereo not given): the figures for the growth inhibition in assay [1] and in assay [4] were 9% and 93% (active), respectively. Besides, the values for the inhibition in assay [2] and in assay [3] were 14% and 6%, respectively. Further, the outcome in assay [5], in assay [6], in assay [7] and in assay [8] was inactive.

Take `Cn1nccc1C(=O)NCCNCc1cccc(-c2cccc(-c3nc4ccc(C(F)(F)F)cc4[nH]3)c2)c1`: the values for the growth inhibition in assay [1] and in assay [4] were 99% (active) and 102% (active), respectively. In addition, the figures for the inhibition in assay [2] and in assay [3] were 39% and -7%, respectively. Besides, the result in assay [5], in assay [6], in assay [7] and in assay [8] was inactive.

Take `CN(C)CCNC(=O)c1cc2c(-c3ccc(Cl)cc3)nn(C)c2s1`: the growth inhibition in assay [1] was 81% (active); in assay [4] it was 98% (active). Further, the inhibition in assay [2] is 18%; in assay [3], -1%. Further, the result in assay [5], in assay [6], in assay [7] and in assay [8] was inactive.
